From PubChem BioAssay
FLuc counter: counter-screen for miR-21 project: firefly luciferase inhibitors or activators; AID 588342; purified FLuc, Km substrates, luminescence inhibition; 360,000 compounds, 6.9% hits; Potency, µM (series often up to 57.5 µM), for the others: at the top dose activity change, negative = inhibition, hits mostly inhibitors;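 also: plate controls were vehicle for no effect and reference inhibitor for full effect; nearly all actives have a fitted effect of over 55% in size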
Target sequence (P08659 whole entry, looked up): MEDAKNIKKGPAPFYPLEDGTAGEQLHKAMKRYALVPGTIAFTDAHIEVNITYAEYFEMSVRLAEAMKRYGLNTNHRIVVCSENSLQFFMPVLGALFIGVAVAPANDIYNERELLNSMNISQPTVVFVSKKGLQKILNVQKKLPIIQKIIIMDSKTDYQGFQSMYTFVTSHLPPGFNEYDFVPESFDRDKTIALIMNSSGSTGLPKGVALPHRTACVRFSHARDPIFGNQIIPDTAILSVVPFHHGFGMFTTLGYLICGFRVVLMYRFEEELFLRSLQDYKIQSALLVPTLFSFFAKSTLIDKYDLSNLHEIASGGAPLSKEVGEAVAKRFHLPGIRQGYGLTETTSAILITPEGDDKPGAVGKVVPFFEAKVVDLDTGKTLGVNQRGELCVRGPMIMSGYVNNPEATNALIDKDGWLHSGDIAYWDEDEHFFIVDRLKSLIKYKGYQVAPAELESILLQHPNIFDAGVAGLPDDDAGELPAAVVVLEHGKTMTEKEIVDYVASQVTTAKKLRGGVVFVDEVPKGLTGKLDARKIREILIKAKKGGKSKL
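Biochemical qHTS of compounds, final roughly 60 µM downward over six points, against 10 nM purified firefly luciferase using Km concentrations of substrates (10 uM D-luciferin, 10 uM ATP) in Tris acetate pH 7.5 buffer; luminescence output.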
Rab9 prom act: activators of Rab9 promoter; Potency, µM (doses to about 9.22 µM), for inactives: at the highest dose activation, negative = inhibition, hits mostly activators; 320,000 compounds, 2.8% hits; Huh7 Rab9 promoter-luciferase reporter, luminescence, 24 h; AID 485297; also: % of control where 0% means no effect; nearly all actives have a fitted effect of over 60% in size
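Luminescence from Amplite-detected luciferase (10 minutes, ambient) reports Rab9 promoter activation. Before that, stable Rab9-luciferase Huh7 cells (1500/well, reduced-serum OP-MEM I plus 10% FBS) were exposed to compound for 24 hours at 37C.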
KinaseGlo FLuc: counter-screen: inhibitors of Kinase-Glo firefly luciferase; Potency, µM (top dose mostly 38.3 µM), for inactives: at the highest dose activity change, negative = inhibition, hits mostly inhibitors; Kinase-Glo luciferase, ATP luminescence, 8 min; 200,000 compounds, 0.28% hits; AID 1379; Q27757; also: % is scaled to controls: 0 for no effect and ±100 for the full control effect; nearly all actives have a fitted effect of over 60% in size
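Compounds were added to a substrate mix at pH 7.2 (50 mM imidazole, 10 uM ATP, within the enzyme's linear range), followed by Kinase-Glo detection reagent; luminescence was measured after 8 minutes at ambient temperature.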
ELG1 genotoxic: inducers of genotoxicity in HEK293T ELG1-luciferase cells | HEK293T ELG1-luciferase reporter, luminescence, 16 h | Potency, µM (doses to about 46 µM), for inactives: at the highest dose activity change, positive = activation, most hits filed as activators | 330,000 compounds, 1.3% hits; also: % of control where 0% means no effect; nearly all actives have a fitted effect of over 60% in size
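Reporter readout depends on ELG1 protein level, which increases with genetic stress. After 16 hr compound exposure at 37 °C, luciferase activity was quantified using ONE-Glo.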
NPC1 promoter act: activates the NPC1 promoter; Huh7 NPC1 promoter luciferase reporter, 24 h; AID 485313; 320,000 compounds, 2.4% hits; Potency, µM (series often up to 9.22 µM), for the others: top-dose activation, hits mostly activators; also: % of control where 0% means no effect; nearly all actives have a fitted effect of over 60% in size
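Stable NPC1-promoter luciferase Huh7 line; cpd (DMSO) 24 h, 37 °C, 5% CO2; Amplite luciferase reagent 10 min RT; luminescence readout. qHTS format.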
SMN2 splice enh: increases expression of the SMN2 splice variant; HEK293 SMN2-luciferase splicing reporter, luminescence, 30-36 h; Potency, µM (top dose mostly 46.1 µM), inactives show at the highest dose activity change, positive = activation, hits mostly activators; 210,000 compounds, 2.8% hits; AID 1458; also: % of control where 0% means no effect; nearly all actives have a fitted effect of over 55% in size
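HEK293 cells carry an SMN2 […]–luciferase reporter in which exon 7 inclusion puts luciferase in frame. Cells were plated 10-12 h before compound addition, then incubated 30-36 h at 37C. ONE-Glo luminescence was read; sodium butyrate at 4.5 mM final served as control.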
* marks the source's active call; other numbers are inactive results; [ ] = dose if it differs, or a comment. Sampled rows, rich in hits. Any-hit rate of the full collection: about 7.4%. Calls follow the shape of the dose curve; as a rule, active = well fitted curve in the direction sought with a large enough effect; inconclusive = small, poorly fitted or top-dose-only effect, or another doubt; inactive = no such curve, though single readings can be large; an effect the other way counts as inactive or inconclusive. Potency is read from the fitted curve at half-maximal effect.

Results for COCCNc1ccnc(-c2ccccc2CN(C)C)n1 ?
KinaseGlo FLuc: -3.7%; SMN2 splice enh: -4.9%

What do the screens show for `COc1ccccc1CNc1ccc(N2CCCCC2)cc1`?
FLuc counter: 15.1µM*; Rab9 prom act: 16.8%; KinaseGlo FLuc: -1.1%; ELG1 genotoxic: inconclusive; NPC1 promoter act: 15.7%; SMN2 splice enh: 7.1%

How did COc1ccc(Nc2cc(C)nc(N)n2)cc1 do in these assays?
FLuc counter: inconclusive; Rab9 prom act: inconclusive; ELG1 genotoxic: 13.3%; NPC1 promoter act: 22.4%

Results for CS(=O)(=O)C1=NSC2=NC(=O)/C(=C\c3ccc(-c4ccccc4)o3)C(=N)N21 ?
FLuc counter: 12µM*; Rab9 prom act: 4.6%; KinaseGlo FLuc: 2.4%; ELG1 genotoxic: 3.7%; NPC1 promoter act: 4.3%; SMN2 splice enh: 4.6%

How did CC(C)(C)C1CCc2c(C(=O)NNC(=O)CCC(=O)O)csc2C1 (stereo not given) do in these assays?
FLuc counter: 26.9µM*; Rab9 prom act: 0.8%; KinaseGlo FLuc: -2.7%; ELG1 genotoxic: 1.5%; NPC1 promoter act: -2.0%; SMN2 splice enh: -0.9%

What do the screens show for `Cc1[nH]n2c(=O)cc(-c3ccc(Cl)cc3)nc2c1-c1ccccc1`?
FLuc counter: inconclusive; SMN2 splice enh: -60.8%

How did CCOc1ccccc1OCC(=O)Nc1nc2ccccc2[nH]1 do in these assays?
FLuc counter: 15.1µM*; Rab9 prom act: 11.8%; KinaseGlo FLuc: 3.0%; ELG1 genotoxic: -3.0%; NPC1 promoter act: -1.4%; SMN2 splice enh: 10.9%

What do the screens show for `Cc1ccccc1-c1nc(-n2ccnc2)c2ccccc2n1`?
KinaseGlo FLuc: 0.1%; SMN2 splice enh: -41.9%

What do the screens show for `O=C(Nc1ccccc1)N1CCN(C(=O)c2nsc3ccccc23)CC1`?
FLuc counter: -6.2%

What do the screens show for `Cc1ccc(N2C(=O)c3oc4cc(C)c(C)cc4c(=O)c3C2c2cccc(O)c2)nc1` (stereo not given)?
FLuc counter: 4.0%; SMN2 splice enh: 4.6%

What do the screens show for `Cc1cccc(-c2cc3c(nn2)-c2ccccc2C3=O)c1`?
FLuc counter: 0.757µM*; Rab9 prom act: 3.55µM*; KinaseGlo FLuc: inconclusive; ELG1 genotoxic: inconclusive; NPC1 promoter act: 2.24µM*; SMN2 splice enh: 10µM*

Results for Cc1ccc(C(=O)CSc2ncn[nH]2)cc1 ?
FLuc counter: -18.3%; Rab9 prom act: -0.4%; KinaseGlo FLuc: -2.8%; ELG1 genotoxic: 6.9%; NPC1 promoter act: 17.2%; SMN2 splice enh: -3.4%

How did COCOc1c2c(c(OCOC)c3c(OCOC)cccc13)/C(=N/NS(C)(=O)=O)C1=C2CCCC1 do in these assays?
KinaseGlo FLuc: -0.8%; SMN2 splice enh: 0.5%

How did O=C(Nc1ccc(-c2nc3ccccc3[nH]2)cc1)c1c(F)c(F)c(F)c(F)c1F do in these assays?
FLuc counter: -1.1%; Rab9 prom act: -4.6%; KinaseGlo FLuc: 1.6%; ELG1 genotoxic: 2.5%; NPC1 promoter act: -4.6%; SMN2 splice enh: -2.3%

How did CC(C)c1ccc(S(=O)(=O)N2CCN(Cc3cccc(F)c3)CC2)cc1 do in these assays?
FLuc counter: 4.0%

What do the screens show for `O=C(Nc1ccccc1C(F)(F)F)c1cc2ccccc2o1`?
FLuc counter: 3.38µM*; Rab9 prom act: 2.24µM*; ELG1 genotoxic: 10.3µM*; NPC1 promoter act: 2.51µM*

What do the screens show for `O=S(=O)(CCSc1nc2ccccc2o1)c1nc2ccccc2s1`?
FLuc counter: -0.3%; Rab9 prom act: -7.6%; KinaseGlo FLuc: 0.0%; ELG1 genotoxic: -2.2%; NPC1 promoter act: -0.7%; SMN2 splice enh: 17.8µM*

How did Cc1cc(S(=O)(=O)Nc2ccccc2C(=O)O)ccc1F do in these assays?
KinaseGlo FLuc: -2.3%

What do the screens show for `Cc1cc(C)c(Cn2c(=O)n(CCC(=O)NCc3ccc4c(c3)OCO4)c(=O)c3ccccc32)c(C)c1`?
FLuc counter: -2.4%; SMN2 splice enh: 2.8%

What do the screens show for `Cc1ccc(S(=O)(=O)/C(C#N)=C/c2c[nH]c3ccccc23)cc1`?
FLuc counter: 0.7%; Rab9 prom act: -7.2%; KinaseGlo FLuc: -3.7%; ELG1 genotoxic: -5.5%; NPC1 promoter act: -0.6%; SMN2 splice enh: -6.0%

Results for COCc1nnc(NC(=O)c2ccc(OC)cc2OC)s1 ?
FLuc counter: 8.49µM*; Rab9 prom act: 2.51µM*; KinaseGlo FLuc: -0.7%; ELG1 genotoxic: 8.2µM*; NPC1 promoter act: 2.51µM*; SMN2 splice enh: 11.2µM*

How did O=C(O)c1ccc(-c2nc(-c3ccc(Cl)c(Cl)c3)cs2)cc1 do in these assays?
FLuc counter: 13.5µM*; Rab9 prom act: inconclusive; KinaseGlo FLuc: -4.3%; ELG1 genotoxic: -0.2%; NPC1 promoter act: 3.16µM*; SMN2 splice enh: 128.6%

Results for CC(C)NC(=O)c1cc2ccccc2o1 ?
FLuc counter: -7.6%; Rab9 prom act: -0.3%; KinaseGlo FLuc: 0.4%; ELG1 genotoxic: -1.6%; NPC1 promoter act: -2.4%; SMN2 splice enh: 1.1%

What do the screens show for `O=C(N/N=C/c1c[nH]c2ccc(Br)cc12)c1ccc2c(c1)OCO2`?
FLuc counter: 26.9µM*; Rab9 prom act: -3.8%; KinaseGlo FLuc: -3.3%; ELG1 genotoxic: -0.9%; NPC1 promoter act: -2.4%; SMN2 splice enh: 23.0%

Results for COc1ccc(-n2nc(C(=O)NCC(=O)N3CCN(c4ccccn4)CC3)c3ccccc3c2=O)cc1Cl ?
FLuc counter: 3.01µM*; Rab9 prom act: inconclusive; KinaseGlo FLuc: 3.0%; ELG1 genotoxic: -13.5%; NPC1 promoter act: 22.0%; SMN2 splice enh: inconclusive

Results for CCOC(=O)C1=C(O)c2ccccc2C(=O)/C1=C\c1ccc(CC)cc1 ?
FLuc counter: 3.38µM*; Rab9 prom act: 1.9%; KinaseGlo FLuc: -11.3%; ELG1 genotoxic: -5.7%; NPC1 promoter act: 1.5%; SMN2 splice enh: inconclusive

How did Cc1ccc(CSc2nnc3[nH]c(=O)cc(C)n23)cc1 do in these assays?
FLuc counter: -1.6%

Results for Cc1nc2sc(C(=O)OC(C)C)c(N)c2c(C)c1C ?
FLuc counter: -18.2%; Rab9 prom act: 4.47µM*; KinaseGlo FLuc: -0.2%; ELG1 genotoxic: 14.2%; NPC1 promoter act: -20.4%; SMN2 splice enh: 27.7%

Results for Cc1ccccc1CNC(=O)c1ccc(Cn2c(SCc3ccccc3)nc3cccnc32)cc1 ?
FLuc counter: 2.69µM*

How did CSc1ccccc1OCc1cc(C(=O)N2CCSCC2)no1 do in these assays?
FLuc counter: inconclusive; Rab9 prom act: 1.41µM*; ELG1 genotoxic: -4.0%; NPC1 promoter act: 2.24µM*

Results for O=C(O)C[C@@H](C(=O)O)c1ccccc1[N+](=O)[O-] ?
KinaseGlo FLuc: 1.8%[7.66 µM]; SMN2 splice enh: -0.5%[9.22 µM]

How did COC(=O)c1ccc(OC(=O)c2cccs2)cc1 do in these assays?
FLuc counter: 23.9µM*; Rab9 prom act: 3.1%; KinaseGlo FLuc: -1.0%; ELG1 genotoxic: 3.1%; NPC1 promoter act: -20.7%; SMN2 splice enh: 6.6%

What do the screens show for `CCCN1CCN(C(=O)c2noc3c2COc2ccc(C)cc2-3)CC1`?
FLuc counter: -14.4%; Rab9 prom act: -0.7%; ELG1 genotoxic: 3.4%; NPC1 promoter act: 3.3%

Results for C/C(=N/OC(=O)c1ccccc1)c1oc(C)nc1C ?
FLuc counter: 12µM*; Rab9 prom act: 1.4%; ELG1 genotoxic: 2.3%; NPC1 promoter act: 1.4%

Results for COc1ccc(-c2[nH]c(-c3ccccc3)nc2SCC(=O)Nc2ccc3c(c2)OCO3)cc1 ?
FLuc counter: -17.2%; SMN2 splice enh: 0.8%
